Measured values taken from PubChem BioAssay (NCI).
About 83,000 compounds went through this panel and 20% of them were active in at least one assay; those are over-represented in the sample as a whole.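 Method: cells in 96-well plates; compound added at one concentration; 48 h incubation; percent growth measured; values under 10 scored active.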 Values without a mark were called inactive. Calls of active or inactive are those of the source.

Tests used:
Assay in all cases: NCI-60 one-dose screen, 48 h (100 = growth as untreated, 0 = no growth, -100 = all killed)
Conditions in all cases: 10 µM unless noted
SR leukemia = system: SR leukemia
RPMI-8226 leukemia = system: RPMI-8226 leukemia
OVCAR-8 ovarian = system: OVCAR-8 ovarian
OVCAR-5 ovarian = system: OVCAR-5 ovarian
OVCAR-4 ovarian = system: OVCAR-4 ovarian
SK-OV-3 ovarian = system: SK-OV-3 ovarian
IGROV1 ovarian = system: IGROV1 ovarian
OVCAR-3 ovarian = system: OVCAR-3 ovarian
HS 578T breast = system: HS 578T breast
NCI/ADR-RES ovarian = system: NCI/ADR-RES ovarian

| Compound | growth (SR leukemia) | growth (RPMI-8226 leukemia) | growth (OVCAR-8 ovarian) | growth (OVCAR-5 ovarian) | growth (OVCAR-4 ovarian) | growth (SK-OV-3 ovarian) | growth (IGROV1 ovarian) | growth (OVCAR-3 ovarian) | growth (HS 578T breast) | growth (NCI/ADR-RES ovarian) |
| --- | --- | --- | --- | --- | --- | --- | --- | --- | --- | --- |
| CCN(CC)c1ccc(/C=C/c2cc(C)c3ccccc3n2)cc1 | 43.6% | 65.6% | 75.1% | 92.4% | 82.8% | 57.7% | 54.1% | 37.1% | 93.8% | 15.9% |
| Cc1ccc(C)c2c1CCC2C(C)C (stereo not given) | 89.3% | 96.7% | 100% | 98.3% | 100% | 92.9% | 103% | 104% | 100% | 105% |
| Cc1cc2nc3c4cc(O)ccc4n(CCN(C)C)c3nc2cc1C | 8.05% (active) | -11.2% (active) | -18.6% (active) | -11.6% (active) | 4.91% (active) | -2.47% (active) | -26.4% (active) | 3.66% (active) | 14.1% | -40.2% (active) |
| O=S(=O)(NCCCNc1cc(-c2cn(-c3ccccc3)nc2-c2cccc(O)c2)ccn1)c1ccc(F)cc1 | 6.17% (active) | 21.4% | 23.4% | 65.5% | 35.7% | 49% | 40.6% | 45.8% | 24.3% | 25.9% |
| N#Cc1cnc2cc(OC[C@@H](O)CO)c(NC(=O)C3CCCC3)cc2c1Nc1ccc(OCc2cccc(F)c2)c(Cl)c1 | 13.4% | -13.5% (active) | -13.6% (active) | 86.1% | -74.8% (active) | 27% | 4.22% (active) | -82% (active) | -32.2% (active) | 63.3% |
| CCc1cccc(CC)c1NC(=O)c1sc2nc3c(cc2c1N)CCCC3 | 18.2% | 85.8% | 84.7% | 95.3% | 78.2% | 81.9% | 64.5% | 54.6% | 65.2% | 45.3% |
| COc1cc(-c2cc3ncccc3c3nc(OCCN(C)C)c4cccnc4c23)cc(OC)c1OC | 8.77% (active) | -7.46% (active) | -5.22% (active) | 44.8% | -43.9% (active) | -10.8% (active) | 9.72% (active) | -25.6% (active) | 14.4% | 5.27% (active) |
| Clc1cc(Cl)cc(Nc2ccc3c(OCCCN4CCOCC4)cccc3n2)c1 | 6.22% (active) | 11.1% | 81.8% | 49.3% | 65.3% | 75.8% | 72.9% | 64.8% | 35.9% | 60.9% |
| CC[C@H](CC[C@@H](C)[C@H]1CC[C@H]2[C@@H]3/C(=C/c4cccnc4)C(=O)C4=CC(=O)CC[C@]4(C)[C@H]3CC[C@]12C)C(C)C | 62.4% | 74.4% | 64.5% | 105% | 100% | 112% | 95.6% | 102% | 107% | 90.5% |
| Nc1c(C(=O)Nc2cccc3ccccc23)sc2nc3c(cc12)CCCC3 | 9.22% (active) | 28.3% | 33.8% | 44.7% | 52.7% | 36.8% | 45.4% | 2.02% (active) | 27.8% | 0.722% (active) |
| CC(C)(C)c1ccc(OCCCCCCCN2CCNCC2)cc1 | -10.4% (active) | -17% (active) | 71.3% | 68.5% | 54% | 81.5% | 52% | 62% | 24.9% | 71.7% |
| N#CC1=C(N)Oc2c(c(N)nn2-c2ccccc2)C1c1ccc(Cl)cc1Cl (stereo not given) | 97.3% | 94.4% | 96.9% | 98.2% | 95.7% | 92.5% | 101% | 110% | 101% | 100% |
| CC1(C)C(=O)CC[C@]2(C)[C@H]3C(=O)C=C4[C@@H]5C[C@@](C)(C(=O)NCCNCCN)CC[C@]5(C)CC[C@@]4(C)[C@]3(C)CC[C@@H]12 | 20% | 91.1% | 99.6% | 108% | 105% | 104% | 96.4% | 104% | 97.5% | 102% |
| COc1ccc(-n2c(/C=C/c3ccc(O)c(OC)c3)cc(/C=C/c3ccc(O)c(OC)c3)nc2=O)cc1 | 14.2% | 21.4% | 66% | 112% | 62.5% | 62.3% | 63.5% | 41.4% | 62.5% | 84.3% |
| Cc1cc(N2CCCC2)nc(N(CCNc2ccnc3cc(Cl)ccc23)Cc2ccco2)n1 | -14.9% (active) | -42.3% (active) | 57% | 25.3% | 38.6% | 65.5% | 4.93% (active) | 13.8% | 62.1% | 18.4% |
| Cc1cccc(C)c1NCc1nc(-c2ccccc2)n[nH]1 | 102% | 108% | 102% | 95.6% | 102% | 93.7% | 94.6% | 113% | 108% | 103% |
| COc1ccc(-c2cc(=O)oc3ccc(Cl)cc23)cc1F | 11.2% | 28.1% | 20.3% | 54.7% | 55.9% | 0.514% (active) | 43.1% | 6.02% (active) | 20.1% | 6.24% (active) |
| Cc1cc(N2CCCCC2)nc(N(CCCNc2ccnc3cc(Cl)ccc23)Cc2ccco2)n1 | -20.6% (active) | -35.3% (active) | 42.5% | 41.5% | 39.8% | 57.4% | 4.05% (active) | 21% | 61.3% | 4.38% (active) |
| C=C(C)[C@@H]1CC[C@]2(C(=O)OC)CC[C@]3(C)[C@H](CC[C@@H]4[C@@](C)(CC/C(N)=N/O)[C@H](C(=C)C)CC[C@]43C)[C@@H]12 | 69.2% | 93% | 102% | 105% | 92.1% | 115% | 107% | 103% | 93.9% | 101% |
| N#Cc1c(-c2ccc(O)cc2)c2c(N)nn(-c3ccccc3)c2[nH]c1=O | 115% | 101% | 105% | 105% | 113% | 102% | 93% | 110% | 104% | 102% |
| N#CC1=C(N)Oc2c(sc3c(F)cccc23)C1c1ccc(Cl)cc1 (stereo not given) | 10.8% | 10.6% | 42.8% | 82.1% | 62.8% | 31% | 33.3% | 6.16% (active) | 40.6% | 14.4% |
| COC(=O)C(Cc1ccccc1)n1cc(COc2nc(Cl)nc(Nc3ccc(Cl)cc3)n2)nn1 (stereo not given) | 66.8% | 72.7% | 96.1% | 116% | 104% | 106% | 99% | 87.2% | 81.6% | 101% |
| c1ccc(-c2nc(Nc3ccc(-c4nc5ccccc5[nH]4)cc3)nc(N3CCOCC3)n2)cc1 | 8.94% (active) | -22.6% (active) | -50.4% (active) | 0.632% (active) | -47.2% (active) | -30.3% (active) | -38.1% (active) | -73.4% (active) | -39.9% (active) | -60.8% (active) |
| Cc1ccncc1C(=O)O | 120% | 108% | 95.5% | 94.7% | 96% | 137% | 99.6% | 101% | 96.5% | 96.8% |
| N=c1ccc2nc3c(cc(N)c4ccccc43)oc-2c1 | -41% (active) | -49.3% (active) | -54.1% (active) | -100% (active) | -100% (active) | -96.3% (active) | -29.4% (active) | -90.1% (active) | -23.3% (active) | -57.7% (active) |
| N#Cc1c(-c2ccco2)nc2c(c(-c3ccccc3)nn2-c2ccccc2)c1-c1ccc(O)cc1 | 19.7% | 55.3% | 55.2% | 93.4% | 77.7% | 46.4% | 84.2% | 86% | 53.8% | 76.4% |
